The supplement of paper PMC10981050
Values joined by “and” are separate entries in the source; they are usually repeats but may differ in a detail not shown here. Equal entries are not always repeated. Structures can show the parent of a compound that is named as a salt.

What was measured:
Assay in all cases: cell viability relative to vehicle control; higher = less cytotoxic
Conditions in all cases: 10 µM
K562 = test system: K562
In short: (§1)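 CRISPR-edited mutant clones and isogenic wild-type clones from four leukaemia lines were screened against Selleck bioactive, kinase and epigenetic probe libraries, with identity-inconsistent compounds excluded. Each compound was acoustically dispensed at a single 10 µM dose into 384-well plates holding 2000 cells in 50 µL medium per well. After 48 h the supernatant was removed and CellTiter-Glo luminescence was read. Viability was expressed as percent of the on-plate vehicle control and analysed in Genedata Screener.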

MARIMO = test system: MARIMO
In short: as §1

MOLM14 = test system: MOLM14
In short: as §1

OCI-AML2 = test system: OCI-AML2
In short: as §1

SMILES	cell viability (K562; SRSF2 genotype: SRSF2 P95H/wt)	cell viability (K562; SRSF2 genotype: SRSF2 wt/wt) [%]	cell viability (MARIMO; SRSF2 genotype: SRSF2 P95H/wt) [%]	cell viability (MARIMO; SRSF2 genotype: SRSF2 wt/wt) [%]	cell viability (MOLM14; SRSF2 genotype: SRSF2 P95H/wt) [%]	cell viability (MOLM14; SRSF2 genotype: SRSF2 wt/wt) [%]	cell viability (OCI-AML2; SRSF2 genotype: P95H/wt) [%]	cell viability (OCI-AML2; SRSF2 genotype: wt/wt) [%]
CN(C)C1C(=O)C(C(N)=O)=C(O)C2(O)C(=O)C3=C(O)c4c(O)cccc4C(C)(O)C3CC12 (stereo unspecified) [Tetracycline hydrochloride]	84.5% and 91.2%	90.4	90.7	96.3	102	98.3	89.3	95.9
CN1C2CC(O)CC1C1OC12 (stereo unspecified) [Scopine]	100% and 97.1%	95.5	101	103	97	100	93.6	106
CCOC(=O)Nc1ccc(NCc2ccc(F)cc2)cc1N [Retigabine 2HCl]	94.1% and 97.3%	97.4	91.6	103	105	102	96.5	102
CNCC(O)c1ccc(O)cc1 (stereo unspecified) [Synephrine (Oxedrine)]	106% and 102%	94.5	103	98.5	97.4	101	98.4	106
O=Cc1ccccc1 [Benzoic aldehyde]	98.9% and 98%	95	86.4	91.5	93	92.4	85.4	88.3
COC1=C[C@@H]2[C@@H]3Cc4ccc(OC)c(O)c4[C@]2(CCN3C)CC1=O [Sinomenine (Cucoline)]	103% and 95.1%	90.5	97.9	96.2	89.9	97.3	95	97.8
Cc1sc2c(c1C)C(c1ccc(Cl)cc1)=NC(CC(N)=O)c1nnc(C)n1-2 (stereo unspecified)	65.2% and 63.5%	69.8	30	36.7	20.1	20.3	15.3	29.4
Cc1c([C@H](C)[C@@H]2NC[C@@H](C)C[C@H]2O)ccc2c1C[C@H]1[C@H]2CC=C2C[C@@H](O)CC[C@@]21C [Veratramine]	73.9% and 73%	75	64.7	64.5	81.1	89.6	47.1	62.9
CN1C2CC(OC(=O)C(CO)c3ccccc3)CC1C(O)C2 (stereo unspecified) [Raceanisodamine]	107% and 103%	107	99	111	100	107	99.6	104
N#C[C@H](O[C@@H]1O[C@H](CO[C@@H]2O[C@H](CO)[C@@H](O)[C@H](O)[C@H]2O)[C@@H](O)[C@H](O)[C@H]1O)c1ccccc1 [Amygdalin]	104% and 107%	102	104	107	106	108	107	95.3
CC(=O)O[C@H]1C[C@H](O[C@H]2[C@@H](O)C[C@H](O[C@H]3[C@@H](O)C[C@H](O[C@H]4CC[C@@]5(C)[C@H](CC[C@@H]6[C@@H]5C[C@@H](O)[C@]5(C)[C@@H](C7=CC(=O)OC7)CC[C@]65O)C4)O[C@@H]3C)O[C@@H]2C)O[C@H](C)[C@H]1O[C@@H]1O[C@H](CO)[C@@H](O)[C@H](O)[C@H]1O [Lanatoside C]	10.1% and 11.2%	12.5	14.9	5.1	4.2	0.9	0.9	3.5
Cc1cc(C(=O)CN2CCCC2)c(C)n1-c1ccc(F)cc1	93.7% and 94%	89.1	80.6	98.2	83.7	94.7	88.4	85.8
O=C(O)CNC(=O)C1C(=O)N(C2CCCCC2)C(=O)N(C2CCCCC2)C1=O	93.8% and 88.7%	83.9	86.5	101	83.8	94.1	98.8	98.5
CCC(COC(=O)c1cc(OC)c(OC)c(OC)c1)(c1ccccc1)N(C)C (stereo unspecified) [Trimebutine maleate]	99% and 90.6%	98.2	87.9	90.3	88.9	98.2	89.9	97.4
O=c1ccc2c(O)c3ccoc3cc2o1 [Bergaptol]	108% and 106%	116	105	95.6	113	107	106	97.5
O=c1ccc2cc3ccoc3c(O)c2o1 [Xanthotoxol]	91.6% and 88.5%	87.1	84.3	95.3	92.8	92.2	96.5	93.3
O=C1CCC[C@@H]2[C@H]3CCCN4CCC[C@H](CN12)[C@@H]34 [Sophoridine]	104% and 100%	105	108	113	103	108	100	101
Cc1cc(SCc2sc(-c3ccc(C(F)(F)F)c(F)c3)nc2C)ccc1OCC(=O)O	100% and 101%	105	106	112	99.7	103	95.9	101
C[C@@H]1CC[C@H]2[C@@H](C)C(=O)O[C@@H]3O[C@@]4(C)CC[C@@H]1[C@]32OO4 [Artemisinin]	83% and 79.2%	78.7	74.8	93.3	85.8	87.3	84.6	98.2
c1cc2c(cc1[C@H]1OC[C@H]3[C@@H]1CO[C@H]3c1ccc3c(c1)OCO3)OCO2 [Asarinin]	99.6% and 99.4%	102	91.7	104	100	103	89.1	89.4
O=c1ccc2ccc3occc3c2o1 [Isopsoralen]	105% and 98.7%	105	100	101	108	110	103	97

SMILES	cell viability (K562; SRSF2 genotype: SRSF2 P95H/wt)	cell viability (K562; SRSF2 genotype: SRSF2 wt/wt) [%]	cell viability (MARIMO; SRSF2 genotype: SRSF2 P95H/wt) [%]	cell viability (MARIMO; SRSF2 genotype: SRSF2 wt/wt) [%]	cell viability (MOLM14; SRSF2 genotype: SRSF2 P95H/wt) [%]	cell viability (MOLM14; SRSF2 genotype: SRSF2 wt/wt) [%]	cell viability (OCI-AML2; SRSF2 genotype: P95H/wt) [%]	cell viability (OCI-AML2; SRSF2 genotype: wt/wt) [%]
C[C@](O)(COc1ccc(C#N)cc1)C(=O)Nc1ccc(C#N)c(C(F)(F)F)c1	90.6% and 94.9%	97.9	98.7	94.2	94	96.7	99.4	93.4
OC(c1ccccc1)(c1ccccc1)C1CCNCC1 [Azacyclonol]	93.7% and 92.3%	95.1	85.4	94.4	94.7	97.8	89	94.5
CC1C(=O)OC2C(O)C34C5OC(=O)C3(OC3OC(=O)C(O)C34C(C(C)(C)C)C5O)C12O (stereo unspecified) [Ginkgolide C]	98.9% and 97.9%	94.4	93.5	97.6	103	103	102	105
CCC1(c2ccc(N)cc2)CCC(=O)NC1=O (stereo unspecified) [Aminoglutethimide (Cytadren)]	98.1% and 103%	110	96.7	101	99.8	103	107	108
C[C@@H]1CC[C@@]2(OC1)O[C@H]1C[C@H]3[C@@H]4CC=C5C[C@@H](O[C@@H]6O[C@H](CO)[C@@H](O[C@@H]7O[C@@H](C)[C@H](O)[C@@H](O)[C@H]7O)[C@H](O)[C@H]6O[C@@H]6O[C@@H](C)[C@H](O)[C@@H](O)[C@H]6O)CC[C@]5(C)[C@H]4CC[C@]3(C)[C@H]1[C@@H]2C [Dioscin (Collettiside III)]	0.8% and 0.73%	0.55	1.89	0.64	0.47	0.55	0.51	0.51
C=CC[C@]1(O)CC[C@H]2[C@@H]3CCC4=CC(=O)CCC4=C3C=C[C@@]21C [Altrenogest]	92.6% and 98.1%	97.5	99.9	102	99.8	107	109	96.9
CCN(CC)C(=O)c1ccc(C2=CC3(CCNCC3)Oc3cccc(O)c32)cc1	93.6% and 101%	92.9	88.9	98.2	97.5	93.4	97.3	89
CC(C)c1cc2c(c(O)c1O)[C@@]1(C(=O)O)CCCC(C)(C)[C@@H]1CC2 [Carnosic acid]	70.2% and 83.7%	86.6	41.8	5.17	43.8	41.1	33.2	27.1
CC(=O)OC1CN2CCC1CC2 (stereo unspecified) [Aceclidine HCl]	99.8% and 104%	100	104	112	104	106	102	105
C=C1CCC2C(/C=C(\C)C(=O)C3(OC(C)=O)CC(C)C(OC(=O)c4ccccc4)C3C1OC(C)=O)C2(C)C (stereo unspecified) [Euphorbia factor L3]	48% and 62.5%	59.5	34.8	33.8	47.6	32.9	65.8	22.4
CC1(C)C(=O)N(c2ccc(C#N)c(C(F)(F)F)c2)C(=O)N1CCCCO	89% and 95%	92.3	91.5	103	93.5	104	88.6	96.6
CN1CCC(c2c[nH]c3ccc(O)cc23)CC1	107% and 100%	102	101	104	103	102	91.8	105
C[N+](C)(C)CCCCCCCCCC[N+](C)(C)C [Decamethonium Bromide]	100% and 109%	111	98.9	102	102	101	120	102
CC[C@]12C=CCN3CC[C@]4(C(=C(C(=O)OC)C1)Nc1ccccc14)[C@@H]32 [Tabersonine hydrochloride]	18.2% and 28.9%	32.3	13	13.8	3.62	1.08	8.35	13.7
C=C1[C@H]2C[C@@]3([C@@H]1O)[C@@H](CC2=O)[C@]12[C@@H]4C[C@H]3[C@H]1N(CC)C[C@]4(C)CC[C@@H]2O [Songorine]	96.8% and 99.6%	101	98	98.8	102	98.4	103	103
CC[N+](C)(CC)CCOC(=O)C(O)(c1ccccc1)c1ccccc1 [Methylbenactyzine Bromide]	95.9% and 96.8%	100	97.7	104	96.1	102	97.7	91
CN1CC=C(c2ccccc2)CC1 [MPTP hydrochloride]	100% and 99.7%	102	107	111	103	105	92.5	108
CC(C)N(CCC(C(N)=O)(c1ccccc1)c1ccccn1)C(C)C (stereo unspecified) [disopyramide phosphate]	98.9% and 108%	106	104	109	104	104	107	96.2
O=C(O)C(=O)c1cn(Cc2ccccc2)c2ccc(-c3ccc(OC(F)(F)F)cc3)cc12 [Tiplaxtinin (PAI-039)]	84.4% and 88.9%	90.3	92.3	101	90.9	93.8	97.4	103
C=C[C@H]1CN2CC[C@]3(C(=O)Nc4ccccc43)[C@@H]2C[C@@H]1/C(=C\OC)C(=O)OC [Corynoxeine]	92.3% and 98.1%	97.7	84.5	81.1	93.8	93.1	96	95.4
CCCC[N+]1(C)[C@@H]2CC(OC(=O)[C@H](CO)c3ccccc3)C[C@H]1[C@@H]1O[C@@H]12 (stereo partly specified) [Butylscopolamine bromide (Scopolamine butylb]	108% and 95.5%	97.8	102	110	97.5	103	94.3	105
